Experimental data as given in the supplement of paper PMC7411054.

Columns and labels:
Assay in all cases: phenotypically active (imaging signature differs from DMSO and reproducible) at any of 0.3-9 uM (binary (1 = active, 0 = inactive)); higher = active
Conditions in all cases: treatment time: 24 h
A549-ACTB-RAB5A = tested on: A549-ACTB-RAB5A
Procedure, shortened: (§1)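 After 24 h at 0.3, 1, 3 or 9 µM, with four wells per treatment, fifteen gene-edited A549, HepG2 and WPMY1 reporter lines carrying BFP, GFP and RFP/FusionRed were imaged live. Each well's live-cell features were expressed relative to solvent control wells. Deviation required ≥3 of 4 wells past the 95th percentile of control Euclidean distances, and reproducibility a median replicate Pearson correlation over the 95th percentile of non-replicates. Phenotypic activity rested on both.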

A549-CANX-COX4 = tested on: A549-CANX-COX4
Procedure, shortened: as §1

A549-GM130-SQSTM1 = tested on: A549-GM130-SQSTM1
Procedure, shortened: as §1

A549-TP53BP1-CLTA = tested on: A549-TP53BP1-CLTA
Procedure, shortened: as §1

A549-TUBA1B-RELA = tested on: A549-TUBA1B-RELA
Procedure, shortened: as §1

HepG2-ACTB-RAB5A = tested on: HepG2-ACTB-RAB5A
Procedure, shortened: as §1

HepG2-CANX-COX4 = tested on: HepG2-CANX-COX4
Procedure, shortened: as §1

HepG2-GM130-SQSTM1 = tested on: HepG2-GM130-SQSTM1
Procedure, shortened: as §1

HepG2-TP53BP1-CLTA = tested on: HepG2-TP53BP1-CLTA
Procedure, shortened: as §1

HepG2-TUBA1B-RELA = tested on: HepG2-TUBA1B-RELA
Procedure, shortened: as §1

WPMY1-ACTB-RAB5A = tested on: WPMY1-ACTB-RAB5A
Procedure, shortened: as §1

WPMY1-CANX-COX4 = tested on: WPMY1-CANX-COX4
Procedure, shortened: as §1

WPMY1-GM130-SQSTM1 = tested on: WPMY1-GM130-SQSTM1
Procedure, shortened: as §1

WPMY1-TP53BP1-CLTA = tested on: WPMY1-TP53BP1-CLTA
Procedure, shortened: as §1

WPMY1-TUBA1B-RELA = tested on: WPMY1-TUBA1B-RELA
Procedure, shortened: as §1

Measured: phenotypically active

NS(=O)(=O)c1cc2c(cc1Cl)N=C(CSCc1ccccc1)NS2(=O)=O [benzthiazide]
inactive: A549-ACTB-RAB5A 0 | A549-CANX-COX4 0 | A549-GM130-SQSTM1 0 | A549-TP53BP1-CLTA 0 | A549-TUBA1B-RELA 0 | HepG2-ACTB-RAB5A 0 | HepG2-CANX-COX4 0 | HepG2-GM130-SQSTM1 0 | HepG2-TP53BP1-CLTA 0 | HepG2-TUBA1B-RELA 0 | WPMY1-ACTB-RAB5A 0 | WPMY1-CANX-COX4 0 | WPMY1-GM130-SQSTM1 0 | WPMY1-TP53BP1-CLTA 0 | WPMY1-TUBA1B-RELA 0

CCCC(=O)O [Sodium butyrate]
inactive: A549-ACTB-RAB5A 0 | A549-CANX-COX4 0 | A549-GM130-SQSTM1 0 | A549-TP53BP1-CLTA 0 | A549-TUBA1B-RELA 0 | HepG2-ACTB-RAB5A 0 | HepG2-CANX-COX4 0 | HepG2-GM130-SQSTM1 0 | HepG2-TP53BP1-CLTA 0 | HepG2-TUBA1B-RELA 0 | WPMY1-ACTB-RAB5A 0 | WPMY1-CANX-COX4 0 | WPMY1-GM130-SQSTM1 0 | WPMY1-TP53BP1-CLTA 0 | WPMY1-TUBA1B-RELA 0

CCc1cccc2c3c([nH]c12)C(CC)(CC(=O)O)OCC3 (stereo not given) [etodolac]
inactive: A549-ACTB-RAB5A 0 | A549-CANX-COX4 0 | A549-GM130-SQSTM1 0 | A549-TP53BP1-CLTA 0 | A549-TUBA1B-RELA 0 | HepG2-ACTB-RAB5A 0 | HepG2-CANX-COX4 0 | HepG2-GM130-SQSTM1 0 | HepG2-TP53BP1-CLTA 0 | HepG2-TUBA1B-RELA 0 | WPMY1-ACTB-RAB5A 0 | WPMY1-CANX-COX4 0 | WPMY1-GM130-SQSTM1 0 | WPMY1-TP53BP1-CLTA 0 | WPMY1-TUBA1B-RELA 0

COc1ccc2c(c1)c(CC(=O)O)c(C)n2C(=O)c1ccc(Cl)cc1 [indomethacin]
inactive: A549-ACTB-RAB5A 0 | A549-CANX-COX4 0 | A549-GM130-SQSTM1 0 | A549-TP53BP1-CLTA 0 | A549-TUBA1B-RELA 0 | HepG2-ACTB-RAB5A 0 | HepG2-CANX-COX4 0 | HepG2-GM130-SQSTM1 0 | HepG2-TP53BP1-CLTA 0 | HepG2-TUBA1B-RELA 0 | WPMY1-ACTB-RAB5A 0 | WPMY1-CANX-COX4 0 | WPMY1-GM130-SQSTM1 0 | WPMY1-TP53BP1-CLTA 0 | WPMY1-TUBA1B-RELA 0

COc1ccc([C@H]2CNC(=O)C2)cc1OC1CCCC1 [(S)-(+)-Rolipram]
inactive: A549-ACTB-RAB5A 0 | A549-CANX-COX4 0 | A549-GM130-SQSTM1 0 | A549-TP53BP1-CLTA 0 | A549-TUBA1B-RELA 0 | HepG2-ACTB-RAB5A 0 | HepG2-CANX-COX4 0 | HepG2-GM130-SQSTM1 0 | HepG2-TP53BP1-CLTA 0 | HepG2-TUBA1B-RELA 0 | WPMY1-ACTB-RAB5A 0 | WPMY1-CANX-COX4 0 | WPMY1-GM130-SQSTM1 0 | WPMY1-TP53BP1-CLTA 0 | WPMY1-TUBA1B-RELA 0

CC[C@H]1OC(=O)[C@H](C)[C@@H](O[C@H]2C[C@@](C)(OC)[C@@H](O)[C@H](C)O2)[C@H](C)[C@@H](O[C@@H]2O[C@H](C)C[C@H](N(C)C)[C@H]2O)[C@](C)(O)C[C@@H](C)C(=O)[C@H](C)[C@@H](O)[C@]1(C)O [Erythromycin]
inactive: A549-ACTB-RAB5A 0 | A549-CANX-COX4 0 | A549-GM130-SQSTM1 0 | A549-TP53BP1-CLTA 0 | A549-TUBA1B-RELA 0 | HepG2-ACTB-RAB5A 0 | HepG2-CANX-COX4 0 | HepG2-GM130-SQSTM1 0 | HepG2-TP53BP1-CLTA 0 | HepG2-TUBA1B-RELA 0 | WPMY1-ACTB-RAB5A 0 | WPMY1-CANX-COX4 0 | WPMY1-GM130-SQSTM1 0 | WPMY1-TP53BP1-CLTA 0 | WPMY1-TUBA1B-RELA 0

CC(Oc1ccc(O)cc1)(P(=O)(O)O)P(=O)(O)O
inactive: A549-ACTB-RAB5A 0 | A549-CANX-COX4 0 | A549-GM130-SQSTM1 0 | A549-TP53BP1-CLTA 0 | A549-TUBA1B-RELA 0 | HepG2-ACTB-RAB5A 0 | HepG2-CANX-COX4 0 | HepG2-GM130-SQSTM1 0 | HepG2-TP53BP1-CLTA 0 | HepG2-TUBA1B-RELA 0 | WPMY1-ACTB-RAB5A 0 | WPMY1-CANX-COX4 0 | WPMY1-GM130-SQSTM1 0 | WPMY1-TP53BP1-CLTA 0 | WPMY1-TUBA1B-RELA 0

CCc1cc2c(=O)c(-c3nc4ccccc4s3)coc2c(CN2CCCCC2)c1O
inactive: A549-ACTB-RAB5A 0 | A549-CANX-COX4 0 | A549-GM130-SQSTM1 0 | A549-TP53BP1-CLTA 0 | A549-TUBA1B-RELA 0 | HepG2-ACTB-RAB5A 0 | HepG2-CANX-COX4 0 | HepG2-GM130-SQSTM1 0 | HepG2-TP53BP1-CLTA 0 | HepG2-TUBA1B-RELA 0 | WPMY1-ACTB-RAB5A 0 | WPMY1-CANX-COX4 0 | WPMY1-GM130-SQSTM1 0 | WPMY1-TP53BP1-CLTA 0 | WPMY1-TUBA1B-RELA 0

CN(C)CCOC(=O)C(c1ccccc1)C1(O)CCCC1 (stereo not given) [cyclopentolate]
inactive: A549-ACTB-RAB5A 0 | A549-CANX-COX4 0 | A549-GM130-SQSTM1 0 | A549-TP53BP1-CLTA 0 | A549-TUBA1B-RELA 0 | HepG2-ACTB-RAB5A 0 | HepG2-CANX-COX4 0 | HepG2-GM130-SQSTM1 0 | HepG2-TP53BP1-CLTA 0 | HepG2-TUBA1B-RELA 0 | WPMY1-ACTB-RAB5A 0 | WPMY1-CANX-COX4 0 | WPMY1-GM130-SQSTM1 0 | WPMY1-TP53BP1-CLTA 0 | WPMY1-TUBA1B-RELA 0

CCCCC(=O)N(Cc1ccc(-c2ccccc2-c2nnn[nH]2)cc1)[C@H](C(=O)O)C(C)C [valsartan]
inactive: A549-ACTB-RAB5A 0 | A549-CANX-COX4 0 | A549-GM130-SQSTM1 0 | A549-TP53BP1-CLTA 0 | A549-TUBA1B-RELA 0 | HepG2-ACTB-RAB5A 0 | HepG2-CANX-COX4 0 | HepG2-GM130-SQSTM1 0 | HepG2-TP53BP1-CLTA 0 | HepG2-TUBA1B-RELA 0 | WPMY1-ACTB-RAB5A 0 | WPMY1-CANX-COX4 0 | WPMY1-GM130-SQSTM1 0 | WPMY1-TP53BP1-CLTA 0 | WPMY1-TUBA1B-RELA 0

O=C1NCCCC1C(=O)NCCc1c[nH]c2ccc(O)cc12 (stereo not given)
inactive: A549-ACTB-RAB5A 0 | A549-CANX-COX4 0 | A549-GM130-SQSTM1 0 | A549-TP53BP1-CLTA 0 | A549-TUBA1B-RELA 0 | HepG2-ACTB-RAB5A 0 | HepG2-CANX-COX4 0 | HepG2-GM130-SQSTM1 0 | HepG2-TP53BP1-CLTA 0 | HepG2-TUBA1B-RELA 0 | WPMY1-ACTB-RAB5A 0 | WPMY1-CANX-COX4 0 | WPMY1-GM130-SQSTM1 0 | WPMY1-TP53BP1-CLTA 0 | WPMY1-TUBA1B-RELA 0

C=C1C[C@@]23CCC4[C@@](C)(CCC[C@@]4(C)C(=O)O[C@@H]4O[C@H](CO)C(O)[C@H](O)C4O)C2CC[C@@]1(O[C@H]1O[C@H](CO)C(O)[C@H](O)[C@H]1O[C@@H]1O[C@H](CO)[C@@H](O)[C@H](O)[C@H]1O)C3 (stereo not given in full) [Stevioside]
inactive: A549-ACTB-RAB5A 0 | A549-CANX-COX4 0 | A549-GM130-SQSTM1 0 | A549-TP53BP1-CLTA 0 | A549-TUBA1B-RELA 0 | HepG2-ACTB-RAB5A 0 | HepG2-CANX-COX4 0 | HepG2-GM130-SQSTM1 0 | HepG2-TP53BP1-CLTA 0 | HepG2-TUBA1B-RELA 0 | WPMY1-ACTB-RAB5A 0 | WPMY1-CANX-COX4 0 | WPMY1-GM130-SQSTM1 0 | WPMY1-TP53BP1-CLTA 0 | WPMY1-TUBA1B-RELA 0
